# Source: PubChem BioAssay (National Center for Advancing Translational Sciences (NCATS))
# HCV inhibitor: blocks hepatitis C virus; 340,000 tested, 3.4% active; Huh7.5.1 HCVcc-Cre infection, luciferase reporter, 44 h; AID 651820; Potency, µM (top dose mostly 41.8 µM), without a hit: at the top dose activity change, negative = inhibition, usual class: inhibitors
#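 HCVcc-Cre virus at an moi near 0.5 was added right after compound to cells cultured 4 h from seeding (1,000 cells/well). Luciferase activity was determined 44 h later, 15 min after substrate addition at RT.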
# AMA1 RON2 block: AMA1-RON2 (P. falciparum) interaction inhibition; AlphaScreen AMA1-biotinylated RON2 peptide binding; Potency, µM (top dose mostly 58.2 µM), for inactives: top-dose activity change, negative = inhibition, hits mostly inhibitors; 360,000 tested, 0.2% active; AID 720542;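 also: 0% = vehicle wells and -100% = peptide control; nearly all actives have a fitted effect of over 45% in size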
#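 AMA1 (3D7) with his tag at 25 nM final met compounds first, then biotinylated RON2 peptide at 25 nM; detection used donor plus acceptor beads, 10 µg/mL apiece, read by AlphaScreen after 30 min at room temperature.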
# Pf growth 96h: P. falciparum growth inhibition at 96 hours; P. falciparum luciferase reporter growth, 96 h; Potency, µM (doses to about 28.7 µM), inactives show at the top dose activity change, negative = inhibition, most hits filed as inhibitors; 320,000 tested, 6.9% active
#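 Two parasite generations (96 h, 37 C, 5% CO2) of compound exposure in infected erythrocytes (0.05% parasitemia, 2% hematocrit). Luciferase-reporter P. falciparum; decreased luminescence indicates inhibited growth, aimed at apicoplast-acting delayed death.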
# Pf growth 48h: P. falciparum growth inhibition at 48 hours (one generation); 310,000 tested, 5.9% active; P. falciparum luciferase growth in erythrocytes, 48 h; AID 504832; Potency, µM (series often up to 28.7 µM), without a hit: top-dose activity change, negative = inhibition, hits mostly inhibitors
#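 Parasite viability was followed by luminescence of a genomically integrated firefly luciferase. Cultures held 0.1% parasitemia at 2% hematocrit (final), incubated under 5% CO2 at 37 C.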
# Starred values were filed as active, the others as inactive; ? = inconclusive; . = not tested or not shown; [ ] = dose if it differs, or a comment. Only some compounds are listed: those with a hit (about 11% of all), similar ones and a draw of the others. Calls follow the shape of the dose curve; as a rule, active = well fitted curve in the direction sought with a large enough effect; inconclusive = small, poorly fitted or top-dose-only effect, or another doubt; inactive = no such curve, though single readings can be large; an effect the other way counts as inactive or inconclusive. Unless noted, % is scaled to controls: 0 for no effect and ±100 for the full control effect; potency is read from the fitted curve at half-maximal effect.
SMILES,HCV inhibitor,AMA1 RON2 block,Pf growth 96h,Pf growth 48h
O=C(c1cccc([N+](=O)[O-])c1)C12CN3CN(CN(C3)C1)C2,15.3%,-2.1%,57.1%,?
CC(=O)SCC(=O)N=c1sc2cc(F)ccc2n1C,3.0%,4.8%,33.4%,-4.6%
CCn1cc(C(=O)O)c(=O)c2cc(F)c(N3CCNCC3)nc21,-1.9%,-3.5%,1.44µM*,3.61µM*
CC(=O)N/N=C/c1ccc([N+](=O)[O-])o1,.,.,12µM*,?
Cc1nnc(NC(=O)CSCc2cc(=O)c3ccccc3[nH]2)s1,.,.,-0.7%,-22.6%
CC(=O)c1ccc(N=Cc2c(O)n(-c3cc(Cl)ccc3N3CCOCC3)c(=O)c3ccccc23)cc1,13.9%,-9.8%,.,0.657µM*
NS(=O)(=O)c1ccc(N/N=C/c2ccncc2)cc1,5.5%,0.8%,?,6.57µM*
Cc1c(C)c2ccc(OC(C)C(=O)N3C[C@H]4C[C@@H](C3)c3cccc(=O)n3C4)c(C)c2oc1=O (stereo not given in full),30.2%,7.7%,?,20.1%
O=c1ccn(-c2cccc(C(F)(F)F)c2)nc1-c1ccn(-c2ccccc2)n1,-14.0%,1.6%,0.0%,10.4µM*
Cc1nn(-c2ccccc2)c(N2CCCC2)c1/C=N/NC(=O)c1cc2ccccc2cc1O,?,15.2%,?,?
Cc1ccccc1OCCSc1nc(N(C)C)nc(N(C)C)n1,-17.4%,30.1%,?,-20.7%
COc1ccc([N+](=O)[O-])cc1NC(=O)C(C)Sc1nc(-c2ccccc2)cs1 (stereo not given),12.6µM*,-21.5%,?,?
COc1ccc2[nH]c3c(c2c1)CCN1C(=O)C(CC(=O)NCC24CC5CC(CC(C5)C2)C4)C[C@H](C(=O)N2CCCCC2)[C@@]31C (stereo not given in full),25.1µM*,-3.7%,.,.
Cc1ccc(NC(=O)CC2NCCNC2=O)cc1 (stereo not given),10.7%,36.1%,26.6%,22.6%
CC12CCC(C(=O)Nc3cccc(Cl)c3)(C(Br)C1=O)C2(C)C (stereo not given),28.9%,-6.0%,14.7µM*,?
Nc1ccc2c(c1)C(=O)c1ccc(Cl)cc1-2,?,-26.0%,.,.
CCCN(CCC)C(C(=O)Nc1cccc(OC)c1)c1ccccc1 (stereo not given),?,-11.7%,13.1µM*,?
Cc1ccccc1OCCn1cc(/C(N)=N/O)c2ccccc21,?,2.2%,9.28µM*,.
CC(C)C[C@H](NC(=O)N1CCn2c1nc1ccccc12)C(=O)NCC1CCCO1 (stereo not given in full),13.3%,82.0%,4.8%,10.9%
O=S(=O)(Nc1ccccc1)c1ccc(S(=O)(=O)N2CCCC2)cc1,-23.0%,-1.3%,?,?
Cn1c(CN2CCN(c3ccc(Cl)cc3)CC2)nc2ccccc21,-17.0%,6.7%,?,-12.0%
CCC(C)(C)NC(=O)C(c1ccccc1F)N(Cc1ccco1)C(=O)Cn1nnc2ccccc21 (stereo not given),-17.6%,-6.6%,?,?
CN(Cc1nccn1C)C(=O)c1cc(COc2cccc(C(F)(F)F)c2)on1,?,-6.7%,9.28µM*,-9.3%
COc1cc(/C=c2\sc3n(c2=O)C(c2ccccc2)C(c2ccccc2)=NN=3)ccc1O (stereo not given),-18.2%,-12.7%,4.15µM*,4.65µM*
CC(C)=CCc1cc(-c2oc3cc(O)cc(O)c3c(=O)c2O)ccc1O,?,44.0%,.,.
CC(=O)Nc1cc[n+](CC(=O)c2ccc(Cl)cc2)cc1,?,-1.3%,9.28µM*,?
O=C(Nc1cccc(OC(F)(F)F)c1)c1ccc(-c2cccnc2)c2ccoc12,.,45.0%,.,.
